Records with an inconclusive call do not appear. Some compounds were tested as several samples or in several runs, with calls that do not always agree. Active and inactive are the calls of the source. Rule for the calls: active = hit-call score of the fitted dose curve at least 0.9, where 1 is the maximum; inconclusive = response in the unintended direction; inactive = score below 0.9.
test system: frog Estrogen Receptor (ER), gene 398734; assay: ATG_frER1_XSP2: Attagene TRANS-FACTORIAL Multi-Species (XSP2) HepG2 Assay for frog Estrogen Receptor (ER) (AID 2283821);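 note: hits raise reporter mRNA above DMSO baseline so potency means agonist or activator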
Method: ATG_XSP2_multi-species_TRANS is a cell-based, multiplexed assay created by modifying the existing Attagene TRANS-FACTORIAL system to include a panel of nuclear receptors from some or all the following species: human (Homo sapiens), mouse (Mus musculus), frog (Xenopus laevis), zebrafish (Danio rerio), chicken (Gallus gallus), and turtle (Chrysemys picta). The ECOTOX-FACTORIAL format uses HepG2, a human liver cell line, with measurements taken at 24 hours after chemical dosing in a 24-well plate. Xsp2 included 3 nM 6-alpha-fluorotestosterone and 1.5 nM norgestrel to stimulate the androgen receptor.ATG_frER1_XSP2 is one of 29 assay components measured or calculated from the ATG_XSP2_multi-species_TRANS assay. It is designed to make measurements of mRNA induction, a form of inducible reporter, as detected with fluorescence intensity signals by Reverse transcription polymerase chain reaction (RT-PCR) and Capillary electrophoresis technology.The assay endpoint ATG_frER1_XSP2 was analyzed in the positive analysis fitting direction relative to DMSO as the negative control and baseline of activity. Using a type of inducible reporter, measures of mRNA for gain-of-signal activity can be used to understand the reporter gene at the transcription factor-level as they relate to the gene ER. Furthermore, this assay endpoint can be referred to as a primary readout, because this assay has produced multiple assay endpoints where this one serves a reporter gene function. To generalize the intended target to other relatable targets, this assay endpoint is annotated to the nuclear receptor intended target family, where the subfamily is steroidal.
Human liver HepG2 cells are transiently transfected with multiple reporter transcription units (MRTUs) in 6-well plates using FuGene 6 reagent (Roche; 3 ml FuGene/1 mg DNA). The MRTU constructs are regulated by a cis-regulating element (promoter). […] A major difference between the CIS and TRANS system is that in CIS activities of endogenous TFs are measured, whereas the TRANS assay evaluates changes in activities of exogenous, chimeric NR-Gal4 proteins. […] At the end of 24 hour incubation, total RNA was isolated using TriZol reagent (Invitrogen). The isolated RNA is then reverse-transcribed using oligo(dT) primer and Mo-MLV reverse transcriptase (Invitrogen) with DNAse I (Ambion) treatment for 30 min. The one-tenth of the produced cDNA was amplified by PCR using Taq DNA polymerase (Invitrogen) and two reporter sequence-specific primers. The PCR products were fluorescently labeled by primer extension with 6-arboxyfluorescein (6-FAM) 5'-labeled reporter sequence-specific primer (2 min at 95 C, 20 s at 68 C and 10 min at 72 C) and these products were digested with 5U of HpaI (New England Biolabs) for 2h at 37 C. The fragments were purified using Qiaquick PCR columns (Qiagen), analyzed on an ABI 3130xL genetic analyzer (Applied Biosystems) with peak positions identified by using a set of X-rhodamine (ROX)-labeled MapMarker1000 molecular weight standards (BioVentures). The raw capillary electrophoresis data was processed using Attagraph software (Attagene).

Row | Compound | outcome | AC50
1 | CC(=O)S[C@@H]1CC2=CC(=O)CC[C@]2(C)[C@H]2CC[C@@]3(C)[C@@H](CC[C@@]34CCC(=O)O4)[C@H]12 | inactive | –
2 | CN(C)C(=O)Nc1ccc(Cl)c(Cl)c1 | inactive | 19600 nM (active)
3 | C#C[C@]1(O)CC[C@H]2[C@@H]3CCC4=CC(=O)CC[C@@H]4[C@H]3CC[C@@]21CC | inactive | 275 nM (active)
4 | N[C@@H](Cc1cc(I)c(Oc2ccc(O)c(I)c2)c(I)c1)C(=O)O | inactive | 3680 nM (active)
5 | CCN(Cc1c(F)cccc1Cl)c1c([N+](=O)[O-])cc(C(F)(F)F)cc1[N+](=O)[O-] | inactive | –
6 | CCCCC(CC)COC(=O)c1ccccc1C(=O)O (configuration not stated) | – | 4220 nM (active)
7 | C=CCOC(Cn1ccnc1)c1ccc(Cl)cc1Cl (configuration not stated) | inactive | –
8 | CC(C)(c1ccc(O)cc1)c1ccc(O)cc1 | – | 2640 nM (active)
9 | CCCCC(CC)CN1C(=O)C2C3C=CC(C3)C2C1=O (configuration not stated) | inactive | –
10 | CC(C)CCCCCCc1ccc(O)cc1 | – | 750 nM (active)
11 | CSC(=O)c1cccc2nnsc12 | inactive | –
12 | O=C(c1ccc(O)cc1O)c1ccc(O)cc1O | – | 1660 nM (active)
13 | CC1(C)C(C=C(Cl)Cl)C1C(=O)OCc1cccc(Oc2ccccc2)c1 (configuration not stated) | inactive | –
14 | Oc1ccc(C(c2ccc(O)cc2)C(Cl)(Cl)Cl)cc1 | inactive | –

Source: PubChem BioAssay (EPA / NIEHS)
